We go through seven compounds from PubChem BioAssay (Tox21).

Where “and” joins values, the source holds several entries; their conditions need not be identical. Identical values can stand only once. Results filed as inconclusive are left out. Some structures have more than one record in an assay (separate samples or runs), and their calls can disagree. Calls of active or inactive are those of the source. Unless noted, calls follow the shape of the dose curve; as a rule, active = well fitted curve in the direction sought with a large enough effect in the repeat runs; inconclusive = weak or mixed curves; inactive = no such curve, though single readings can be large; an effect the other way counts as inactive or inconclusive.

In experiment [1] the target is Thyrotropin-releasing hormone receptor (Homo sapiens) (UniProt P34981). Description: qHTS assay to identify small molecule agonists of the thyrotropin-releasing hormone receptor (TRHR) signaling pathway (AID 1346891; calls by dose curve; also: series mostly up to about 58 µM). The gist of the method: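 Intracellular calcium rise, read as fluorescence every second for 3 min, served as the agonist signal in dye-loaded HEK293 cells expressing TRHR; each compound ran at 15 concentrations in triplicate.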
(In qHTS, concentration-response curves come from the screen itself.)

Experiment [2] is described as follows: Human pregnane X receptor (PXR) small molecule agonists, qHTS cell viability counter screen (AID 1346977). Also: nearly all actives have a fitted effect of over 50% in size. Also: potency is read from the fitted curve at half-maximal effect. The procedure, abridged:
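PXR-Luc HepG2, 2,000 cells/well, 5% charcoal-stripped FBS; 5hr settle; cpd 24hr, 37C/5% CO2; CellTiter-Fluor at 23hr, read 1hr later (fluorescence).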

Experiment [3] is described as follows: Caspase-3/7 induction in HepG2 cells by small molecules, qHTS assay (AID 1346978). Also: nearly all actives have a fitted effect of over 15% in size. The procedure, abridged:
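Caspase-3/7 induction was measured by Caspase-Glo 3/7 luminescence (30 min, room temperature) after a 17 hr compound exposure of wild-type HepG2 cells seeded at 2,000 per well and pre-incubated 5 hr.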

Experiment [4] in a line: Caspase-3/7 induction in CHO-K1 cells by small molecules, qHTS cell viability counter screen (AID 1346979). Also: nearly all actives have a fitted effect of over 35% in size. Also: potency is read from the fitted curve at half-maximal effect. The procedure, abridged: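 Cells (CHO-K1, wild type) are plated at 1,500 per well and incubated 5hr. Test compounds in DMSO are then pinned in, followed by 16hr at 37C and 5% CO2. Viability is read by CellTiter-Fluor fluorescence after 1hr.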
Experiment [5] in a line: Caspase-3/7 induction in CHO-K1 cells by small molecules, qHTS assay (AID 1346980). Also: nearly all actives have a fitted effect of over 15% in size. The procedure, abridged: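 Luminescent Caspase-Glo 3/7 read (30min, room temperature) quantified apoptosis induction. Cells were wild-type CHO-K1, treated with compound for 17hr at 37 C and 5% CO2.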
Experiment [6] in a line: Caspase-3/7 induction in HepG2 cells by small molecules, qHTS cell viability counter screen (AID 1346981). Also: nearly all actives have a fitted effect of over 30% in size. Also: potency is read from the fitted curve at half-maximal effect. The procedure, abridged: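 In this quantitative HTS counter screen, compounds delivered in DMSO were left on unmodified HepG2 cells for 16 hr at 37 C. Viability was then determined fluorometrically with CellTiter-Fluor, in parallel with caspase-3/7 induction in the same wells.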

Experiment [7] deals with Nuclear receptor subfamily 1 group I member 2 (Homo sapiens) (UniProt O75469). Kind of experiment: Human pregnane X receptor (PXR) small molecule agonists, qHTS assay (AID 1346982). Also: nearly all actives have a fitted effect of over 35% in size. Also: potency is read from the fitted curve at half-maximal effect. The gist of the method:
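Reporter HepG2 cells expressing PXR-Luc are cultured in charcoal-stripped FBS (5%), treated with compounds for 24 hr at 37 C, and assayed by ONE-Glo luminescence after 30 min at room temperature.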

The target of experiment [8] is Cytochrome P450 2D6 (Homo sapiens) (UniProt P10635). Kind of experiment: Cytochrome P450 Family 2 Subfamily D Member 6 (CYP2D6) small molecule antagonists: luciferase reporter qHTS assay (AID 1671196). Also: nearly all actives have a fitted effect of over 50% in size. Also: potency is read from the fitted curve at half-maximal effect. The gist of the method:
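Test chemicals meet CYP2D6 plus proluciferin substrate (10 min, RT); NADPH regenerating solution then drives turnover for 1 h. Detection reagent halts the reaction; luminescence measured after 20 min.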

The target in experiment [9] is Cytochrome P450 2C19 (Homo sapiens) (UniProt P33261). Kind of experiment: Cytochrome P450 Family 2 Subfamily C Member 19 (CYP2C19) small molecule antagonists: luciferase reporter qHTS assay (AID 1671197). Also: nearly all actives have a fitted effect of over 65% in size. Also: potency is read from the fitted curve at half-maximal effect. The procedure, abridged:
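Compounds were tested on CYP2C19 activity via proluciferin conversion to luciferin. The 37C, 1 h reaction followed NADPH addition; detection reagent stopped it.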

Experiment [10] concerns the target Cytochrome P450 2C9 (Homo sapiens) (UniProt P11712). Description: Cytochrome P450 Family 2 Subfamily C Member 9 (CYP2C9) small molecule antagonists: luciferase reporter qHTS assay (AID 1671198). Also: nearly all actives have a fitted effect of over 50% in size. Also: potency is read from the fitted curve at half-maximal effect. The procedure, abridged:
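Enzyme-substrate mix preincubated with compound 10 min at room temperature; reaction started with NADPH regeneration solution, 1 h 37C. Luminescent luciferin product read after 20 min detection reagent.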
In general terms: A reporter such as luciferase makes a cellular process visible.

Experiment [11] has as its target Cytochrome P450 1A2 (Homo sapiens) (UniProt P05177). Description: Cytochrome P450 Family 1 Subfamily A Member 2 (CYP1A2) small molecule antagonists: luciferase reporter qHTS assay (AID 1671199). Also: nearly all actives have a fitted effect of over 50% in size. Also: potency is read from the fitted curve at half-maximal effect. The gist of the method:
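Steps: enzyme-substrate mix dispensed; test compounds and furafylline control pinned in; 10 min room temperature; NADPH regeneration solution added, 1 h; reaction stopped with luciferin detection reagent; luminescence read after 20 min.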

The target in experiment [12] is Voltage-gated inwardly rectifying potassium channel KCNH2 (Homo sapiens) (UniProt Q12809). Description: Human Ether-a-go-go-Related Gene (hERG) channel small molecule antagonists: fluorescence cell-based qHTS assay (AID 1671200). The procedure, abridged: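 Channel function was assessed by thallium flux. Cells seeded the previous day and kept at 37 C took up FluxOR II dye over 1 h in the dark at room temperature, then sat another 10 min before stimulation.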

Experiment [13] concerns the target Cytochrome P450 3A4 (Homo sapiens) (UniProt P08684). Description: Cytochrome P450 Family 3 Subfamily A Member 4 (CYP3A4) small molecule antagonists: luciferase reporter qHTS assay (AID 1671201). The gist of the method:
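Compounds in DMSO were pin-transferred onto CYP3A4 enzyme-substrate mix and held 10 min at room temperature. NADPH regenerating solution started the reaction for 1 h; luciferin detection reagent stopped it, and luminescence was read after 20 min.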

Experiment [14] deals with Nuclear receptor subfamily 1 group I member 2 (Rattus norvegicus) (UniProt Q9R1A7). Description: Rat pregnane X receptor (rPXR) activation by small molecules, qHTS assay (AID 1346983). Also: nearly all actives have a fitted effect of over 20% in size. Conditions: rPXR luciferase reporter cells, One-Glo luminescence, 24 h; max activation: stronger effect = higher value. The gist of the method: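 Luminescent readout (One-Glo luciferase, 30 min room temperature) followed 24 hr compound treatment at 37 C of rPXR cells plated 2,000 per well and preincubated 5hr; qHTS format with compounds delivered in DMSO.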

Experiment [15] concerns the target Nuclear receptor subfamily 1 group I member 2 (Homo sapiens) (UniProt O75469). Kind of experiment: CYP3A4 induction through human pregnane X receptor (PXR) by small molecules, qHTS assay (AID 1346984). Also: nearly all actives have a fitted effect of over 40% in size. The gist of the method: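 Induction measured in HepG2-based DPX-2 cells co-expressing human PXR and a CYP3A4 promoter-driven luciferase. After a 24-hour compound exposure, cells received CYP3A4 luciferin substrate at 3uM final for 3 hours, and light output was then recorded.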

The target is the same in experiment [16]. Kind of experiment: Human pregnane X receptor (PXR) activation by small molecules, qHTS assay (AID 1346985). Also: nearly all actives have a fitted effect of over 40% in size. The gist of the method: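 DPX-2 cells (HepG2 co-transfected with a PXR response element and a CYP3A4-promoter luciferase construct) were seeded at 2,000 per well, rested 5 hr at 37C, then exposed to DMSO-dissolved compounds for 24 hr. Activation was read as luciferase luminescence.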
% is scaled to controls: 0 for no effect and ±100 for the full control effect.

Cytochrome P450 2C19 (Homo sapiens), sequence (P33261 whole entry, looked up): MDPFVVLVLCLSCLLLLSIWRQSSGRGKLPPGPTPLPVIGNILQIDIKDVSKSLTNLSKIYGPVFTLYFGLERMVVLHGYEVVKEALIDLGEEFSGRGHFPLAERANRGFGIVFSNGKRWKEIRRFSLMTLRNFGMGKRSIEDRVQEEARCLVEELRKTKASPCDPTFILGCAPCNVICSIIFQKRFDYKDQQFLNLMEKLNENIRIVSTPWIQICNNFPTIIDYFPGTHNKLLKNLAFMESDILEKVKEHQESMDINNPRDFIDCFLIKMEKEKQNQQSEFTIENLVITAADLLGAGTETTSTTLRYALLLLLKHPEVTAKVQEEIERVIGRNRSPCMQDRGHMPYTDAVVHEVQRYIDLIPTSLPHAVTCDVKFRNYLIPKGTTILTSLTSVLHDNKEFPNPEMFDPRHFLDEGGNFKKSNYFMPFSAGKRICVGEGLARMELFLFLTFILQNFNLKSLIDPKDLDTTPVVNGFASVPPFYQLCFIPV
Cytochrome P450 3A4 (Homo sapiens), sequence (P08684 whole entry, looked up): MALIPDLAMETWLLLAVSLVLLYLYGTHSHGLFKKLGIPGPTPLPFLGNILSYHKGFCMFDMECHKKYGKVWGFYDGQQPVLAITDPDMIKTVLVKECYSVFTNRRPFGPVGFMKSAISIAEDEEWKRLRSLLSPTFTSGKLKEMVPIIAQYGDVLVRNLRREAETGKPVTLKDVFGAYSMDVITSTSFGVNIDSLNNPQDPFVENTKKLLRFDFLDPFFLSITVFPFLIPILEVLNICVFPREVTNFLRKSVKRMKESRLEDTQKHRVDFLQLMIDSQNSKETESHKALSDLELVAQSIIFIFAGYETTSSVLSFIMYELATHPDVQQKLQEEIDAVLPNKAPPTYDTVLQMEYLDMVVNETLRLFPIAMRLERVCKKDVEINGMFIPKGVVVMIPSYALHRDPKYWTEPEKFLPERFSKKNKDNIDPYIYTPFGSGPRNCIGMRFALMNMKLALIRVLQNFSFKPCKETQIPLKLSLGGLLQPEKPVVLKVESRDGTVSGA
Thyrotropin-releasing hormone receptor (Homo sapiens), sequence (P34981 whole entry, looked up): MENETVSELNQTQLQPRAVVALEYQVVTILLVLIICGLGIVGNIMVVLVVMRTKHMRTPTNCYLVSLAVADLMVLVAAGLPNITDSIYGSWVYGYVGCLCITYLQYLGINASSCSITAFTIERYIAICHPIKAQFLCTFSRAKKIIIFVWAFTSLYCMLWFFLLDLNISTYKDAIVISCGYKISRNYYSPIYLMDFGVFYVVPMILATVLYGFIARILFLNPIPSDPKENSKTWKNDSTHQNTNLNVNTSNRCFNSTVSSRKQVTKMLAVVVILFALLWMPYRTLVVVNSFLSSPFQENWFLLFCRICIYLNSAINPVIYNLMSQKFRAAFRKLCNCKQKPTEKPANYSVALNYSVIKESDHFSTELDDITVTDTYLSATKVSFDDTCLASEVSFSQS
Nuclear receptor subfamily 1 group I member 2 (Homo sapiens), sequence (O75469 whole entry, looked up): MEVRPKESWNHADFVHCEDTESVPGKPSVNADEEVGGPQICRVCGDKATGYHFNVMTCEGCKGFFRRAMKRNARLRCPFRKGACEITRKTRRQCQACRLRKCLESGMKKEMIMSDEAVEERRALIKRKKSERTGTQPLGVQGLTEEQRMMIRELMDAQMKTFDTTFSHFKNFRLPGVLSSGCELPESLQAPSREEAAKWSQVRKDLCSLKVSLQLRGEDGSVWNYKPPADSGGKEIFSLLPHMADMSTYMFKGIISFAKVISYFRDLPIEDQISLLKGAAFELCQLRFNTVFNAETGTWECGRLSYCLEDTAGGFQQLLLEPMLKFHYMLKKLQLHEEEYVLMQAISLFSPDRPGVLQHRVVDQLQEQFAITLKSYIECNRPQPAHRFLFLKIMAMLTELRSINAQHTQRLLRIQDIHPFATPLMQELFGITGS
Cytochrome P450 1A2 (Homo sapiens), sequence (P05177 whole entry, looked up): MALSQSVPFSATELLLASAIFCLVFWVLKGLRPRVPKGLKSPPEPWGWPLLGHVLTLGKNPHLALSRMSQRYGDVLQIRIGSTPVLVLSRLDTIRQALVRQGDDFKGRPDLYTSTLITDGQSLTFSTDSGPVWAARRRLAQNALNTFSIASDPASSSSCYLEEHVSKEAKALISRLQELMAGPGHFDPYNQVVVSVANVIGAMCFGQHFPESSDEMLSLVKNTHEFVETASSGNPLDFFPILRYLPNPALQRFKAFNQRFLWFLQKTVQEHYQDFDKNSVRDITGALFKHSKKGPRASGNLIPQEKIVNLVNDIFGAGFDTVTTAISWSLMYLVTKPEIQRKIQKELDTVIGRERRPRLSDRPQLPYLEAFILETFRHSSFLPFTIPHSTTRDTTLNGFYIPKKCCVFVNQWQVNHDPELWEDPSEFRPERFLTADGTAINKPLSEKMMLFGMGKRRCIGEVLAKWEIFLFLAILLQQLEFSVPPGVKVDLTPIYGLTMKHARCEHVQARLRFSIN
Cytochrome P450 2D6 (Homo sapiens), sequence (P10635 whole entry, looked up): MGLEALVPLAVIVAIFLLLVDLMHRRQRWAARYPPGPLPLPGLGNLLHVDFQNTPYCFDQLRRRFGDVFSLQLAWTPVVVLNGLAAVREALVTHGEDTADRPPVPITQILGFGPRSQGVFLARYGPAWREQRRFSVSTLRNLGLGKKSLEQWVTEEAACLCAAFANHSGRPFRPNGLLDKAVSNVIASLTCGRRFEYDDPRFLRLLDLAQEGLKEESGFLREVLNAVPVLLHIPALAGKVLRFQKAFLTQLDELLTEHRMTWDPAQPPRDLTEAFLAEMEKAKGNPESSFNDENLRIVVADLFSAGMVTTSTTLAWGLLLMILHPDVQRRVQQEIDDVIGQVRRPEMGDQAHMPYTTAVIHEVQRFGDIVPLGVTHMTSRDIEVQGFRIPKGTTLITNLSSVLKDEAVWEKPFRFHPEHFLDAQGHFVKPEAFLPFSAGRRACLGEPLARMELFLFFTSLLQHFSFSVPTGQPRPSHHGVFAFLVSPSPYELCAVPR
Voltage-gated inwardly rectifying potassium channel KCNH2 (Homo sapiens), sequence (Q12809 whole entry, looked up): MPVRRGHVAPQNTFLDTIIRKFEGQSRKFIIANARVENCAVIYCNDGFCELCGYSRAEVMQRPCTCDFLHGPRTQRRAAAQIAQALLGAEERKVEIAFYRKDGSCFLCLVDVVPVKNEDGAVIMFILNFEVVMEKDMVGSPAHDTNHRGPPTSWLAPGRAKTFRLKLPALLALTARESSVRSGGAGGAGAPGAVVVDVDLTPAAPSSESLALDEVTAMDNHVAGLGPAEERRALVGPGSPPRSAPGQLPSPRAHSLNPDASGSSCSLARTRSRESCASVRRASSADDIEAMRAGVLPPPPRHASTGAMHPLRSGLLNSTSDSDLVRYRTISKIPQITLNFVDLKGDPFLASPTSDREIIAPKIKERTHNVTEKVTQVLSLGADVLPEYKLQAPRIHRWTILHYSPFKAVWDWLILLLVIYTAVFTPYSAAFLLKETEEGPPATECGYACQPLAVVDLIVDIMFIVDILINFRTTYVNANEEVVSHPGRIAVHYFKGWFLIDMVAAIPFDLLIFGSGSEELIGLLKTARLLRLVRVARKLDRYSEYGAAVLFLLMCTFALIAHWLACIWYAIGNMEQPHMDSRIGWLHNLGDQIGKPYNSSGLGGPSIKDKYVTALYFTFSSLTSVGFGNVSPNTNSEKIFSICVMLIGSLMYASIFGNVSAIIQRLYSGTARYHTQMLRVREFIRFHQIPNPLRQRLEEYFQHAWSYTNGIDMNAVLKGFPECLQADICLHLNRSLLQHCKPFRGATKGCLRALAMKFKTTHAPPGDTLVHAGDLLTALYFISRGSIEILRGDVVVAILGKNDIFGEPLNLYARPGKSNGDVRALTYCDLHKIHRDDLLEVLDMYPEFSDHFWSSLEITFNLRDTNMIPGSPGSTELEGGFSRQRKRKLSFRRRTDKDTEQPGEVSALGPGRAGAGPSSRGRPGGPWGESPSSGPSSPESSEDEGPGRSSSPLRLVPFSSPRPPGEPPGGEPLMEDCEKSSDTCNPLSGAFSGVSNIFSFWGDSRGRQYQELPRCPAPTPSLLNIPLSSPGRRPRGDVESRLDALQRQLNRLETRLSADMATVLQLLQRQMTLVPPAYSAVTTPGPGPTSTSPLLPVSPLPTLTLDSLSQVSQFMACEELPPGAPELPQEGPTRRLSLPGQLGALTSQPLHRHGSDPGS
Cytochrome P450 2C9 (Homo sapiens), sequence (P11712 whole entry, looked up): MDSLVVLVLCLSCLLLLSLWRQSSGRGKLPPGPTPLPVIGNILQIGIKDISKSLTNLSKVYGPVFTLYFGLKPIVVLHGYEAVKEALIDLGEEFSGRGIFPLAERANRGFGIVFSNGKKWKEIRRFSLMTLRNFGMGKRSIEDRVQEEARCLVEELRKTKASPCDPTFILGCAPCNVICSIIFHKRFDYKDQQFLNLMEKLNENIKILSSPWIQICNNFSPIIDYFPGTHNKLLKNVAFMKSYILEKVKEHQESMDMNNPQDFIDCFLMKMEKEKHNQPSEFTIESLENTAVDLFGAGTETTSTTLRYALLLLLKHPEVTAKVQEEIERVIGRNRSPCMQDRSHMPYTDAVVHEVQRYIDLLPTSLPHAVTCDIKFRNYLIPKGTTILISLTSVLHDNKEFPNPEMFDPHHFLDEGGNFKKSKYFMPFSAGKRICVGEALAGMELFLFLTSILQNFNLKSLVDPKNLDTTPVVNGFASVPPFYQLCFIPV
Nuclear receptor subfamily 1 group I member 2 (Rattus norvegicus), sequence (Q9R1A7 whole entry, looked up): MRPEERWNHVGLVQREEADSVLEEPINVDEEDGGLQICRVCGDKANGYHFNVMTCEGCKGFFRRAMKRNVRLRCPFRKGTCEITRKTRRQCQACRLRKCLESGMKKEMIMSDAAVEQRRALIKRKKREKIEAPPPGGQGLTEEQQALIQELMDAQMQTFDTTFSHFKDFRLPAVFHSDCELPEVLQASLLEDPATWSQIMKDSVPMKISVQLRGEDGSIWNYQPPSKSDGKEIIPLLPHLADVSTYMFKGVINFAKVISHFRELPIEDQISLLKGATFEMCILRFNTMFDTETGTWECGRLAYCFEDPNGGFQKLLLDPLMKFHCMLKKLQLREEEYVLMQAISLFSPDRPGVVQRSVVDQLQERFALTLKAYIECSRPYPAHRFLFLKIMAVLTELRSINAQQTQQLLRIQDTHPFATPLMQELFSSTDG

As to `NC(=O)/N=N/C(N)=O`, the Potency entry in experiment [1], in experiment [2], in [3], in experiment [4], in [5] and in experiment [6] was “inactive” each time. Further, the Potency result in experiment [7], in experiment [8], in experiment [12] and in experiment [13] was “inactive” throughout. In addition, the Potency in experiment [9] is 3.18 µM (active) and 5.64 µM (active); in experiment [10], 4 µM (active) and 3.99 µM (active); in experiment [11], 17.9 µM (active) and 15.9 µM (active).

For the compound `O=C1O[C@H](CO)[C@@H](O)[C@H](O)[C@H]1O`, the Potency entry in experiment [1], in experiment [2], in experiment [3], in experiment [4], in experiment [5] and in experiment [6] was “inactive” in each case. Further, the Potency entry in experiment [7], in experiment [8], in experiment [9], in experiment [10], in [12] and in experiment [13] was “inactive” throughout. For the same compound, the max activation in [14] is 1.43% (inactive). The compound was classed as inactive in experiment [15] and in experiment [16].

As to `COC(=O)c1ccccc1O`, the Potency result in experiment [1], in experiment [2], in [3], in experiment [4], in experiment [5] and in [6] was “inactive” in each case. Also, the Potency entry in experiment [8], in [10], in [12] and in experiment [13] was “inactive” throughout. The Potency in [7] is 34.4 µM (active) and inactive; in experiment [9], 35.7 µM (active) and inactive; in [11], 6.35 µM (active). The max activation in experiment [14] was -0.564% (inactive). Moreover, the compound was called inactive in experiment [15] and in experiment [16].

Regarding `O=[N+]([O-])c1cccc(Cl)c1`, the Potency result in experiment [1], in experiment [2], in [3], in [4], in experiment [5] and in experiment [6] was “inactive” throughout. Moreover, the Potency result in experiment [7], in experiment [8], in experiment [9], in experiment [10], in experiment [12] and in [13] was “inactive” in each case.

As for `CCCCCC/C=C/CCCCCCCC(=O)O`, the Potency result in experiment [1], in experiment [2], in experiment [3], in experiment [4], in experiment [5] and in [6] was “inactive” throughout. For the same compound, the Potency entry in experiment [7], in [8], in [9], in experiment [10], in experiment [11] and in experiment [12] was “inactive” each time. The Potency result in [13] was “inactive”.

For `NCCc1ccc(O)c(O)c1`, the Potency result in experiment [1], in experiment [3], in experiment [5], in [7], in [10] and in experiment [12] was “inactive” each time. Further, the Potency result in [13] is “inactive”. Besides, the Potency was 30.7 µM (active) in [2]; 61.3 µM (active) and inactive in experiment [4]; 68.8 µM (active) and inactive in experiment [6]; 63.5 µM (active) and inactive in experiment [8]; 71.2 µM (active) and inactive in experiment [9].

Take `O=C(O)c1ccc([N+](=O)[O-])cc1`: the Potency result in experiment [1], in experiment [2], in [3], in experiment [4], in experiment [5] and in [6] was “inactive” each time. For the same compound, the Potency entry in experiment [7], in experiment [8], in experiment [9], in [10], in experiment [11] and in experiment [12] was “inactive” in each case. The Potency result in [13] is “inactive”.
